Laboratory results published in article PMC5540273 (PLoS ONE, 2017).

system: BMPR1A; details: concentration: 1 μM,replicates: in singlicate; n = 1
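Further: KINOMEscan kinase panel screen.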

| Structure (SMILES) | %Inh [%] |
| --- | --- |
| Cc1cccc2c(-c3ccncc3)c(-c3ccc(F)cc3)nn12.Cl [GW461487] | 0 |
| N#Cc1cccc(C(=O)NC2CCN(c3ccnc(Nc4ccc(F)cc4)n3)C2)c1 (stereo not drawn) [GSK1379708] | 0 |
| Cc1n[nH]c2cc(Nc3ccnc(Nc4cccc(CN5CCOCC5)c4)n3)ccc12 [GW682569] | 0 |
| Cn1cc(-c2cccc3c(N)c(C(N)=O)nnc23)cn1 | 16 |
| Nc1nccc(-c2ccc3c(N)n[nH]c3c2)n1 [GSK1034945] | 12 |
| C[C@@H]1CNc2c(sc3ccc4nc(-c5ccc(O)cc5)ccc4c23)C(=O)N1 | 27 |
| COc1cccc(C2=C(Nc3cccc(Cl)c3)C(=O)NC2=O)c1 [SB-341556] | 0 |
| CCn1c(-c2nonc2N)nc2cncc(Br)c21 [SB-738004] | 0 |
| COc1cc2c(Nc3ccc(NC(=O)c4ccccc4)cc3)ncnc2cc1OCCCN1CCOCC1 [GSK301329] | 0 |
| O=C1NCCc2[nH]c(-c3ccncc3)cc21 | 27 |
| Cc1ccc(Nc2ccnc(Nc3ccc4c(c3)CS(=O)(=O)C4)n2)cc1O.Cl [GW579362] | 85 |
| O=C(Nc1n[nH]c2cc(-c3ccco3)ccc12)C1CC1 [SB-737447] | 0 |
| CN(c1cccc(CNc2nc(Nc3ccc4c(c3)CC(=O)N4)ncc2C(F)(F)F)c1)S(C)(=O)=O | 0 |
| Cc1ccc(C(=O)Nc2ccc(Oc3ccc4nc(NC(=O)C5CC5)cn4c3)c(F)c2)c(=O)n1-c1ccccc1 | 0 |
| COC(=O)c1cccc(NC(=O)NC2CCN(c3ccnc(NCc4ccc(F)cc4)n3)CC2)c1 [GSK1379860] | 0 |
| Cl.c1ccc(Oc2ccc(Nc3ccnc4cc(-c5ccc(CN6CCNCC6)o5)ccc34)cc2)nc1 [GW567142] | 0 |
| O=C(NCC1CC1)c1ccc(-c2cc(C(=O)NC3CC3)ccc2F)cc1 [GW810445] | 0 |
| C[C@@H](Oc1cc(-n2cnc3cc(-c4cnn(C)c4)ccc32)sc1C(N)=O)c1ccccc1Cl [GSK580432] | 19 |
| CC(C)c1nc(-c2cccc(NS(=O)(=O)c3ccccc3)c2)c(-c2ccnc(Nc3ccc4c(c3)CN(C)CC4)n2)s1 [GSK1649598] | 81 |
| C[C@@H](Oc1cc(-n2cnc3ccc(-c4ccncc4)cc32)sc1C(N)=O)c1ccccc1Cl [GSK483724] | 0 |
| CCn1c(-c2nonc2N)nc2cncc(CNC3CCNCC3)c21.Cl [SB-747651] | 0 |
| CC(C)S(=O)(=O)N1CCN(Cc2ccc3c(c2)nc(NC(=O)c2ccsc2)n3C[C@H](O)c2ccccc2)CC1 [GW635815] | 15 |
| COc1cc(Nc2nccc(N3CCC(NC(=O)c4cccc(C#N)c4)C3)n2)cc(OC)c1OC (stereo not drawn) [GSK1379751] | 0 |
| Cc1ccc(CC(=O)N2CCc3cc(-c4cn(C)c5ncnc(N)c45)ccc32)cc1 [GSK2634758] | 0 |
